Each structure is given as a SMILES string. The whole screen tested about 220,000 compounds, of which about 370 (0.17%) were called active.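 The calls were made as follows: active = inhibition above the mean inhibition of all tested compounds plus 3 SD, set separately per screening campaign (cut at about 2.9% in these data); inactive = the rest.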 The sample as a whole holds a higher share of actives than the screen did.

For the assay, the target named is Eukaryotic translation initiation factor 2-alpha kinase 3 (Homo sapiens) (UniProt Q9NZJ5). Briefly: SEAP translation reporter rise after PERK-DD activation – CHO PERK-DD cells, SEAP luminescence, HTS, PERK inhibitor project, primary screen (AID 1416).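 Also: PERK kinase domain activated by AP20187 dimerizer at 100 nM; 0% = DMSO with dimerizer and 100% = rapamycin at 8.4 µM.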 The conditions noted are these: CHO PERK-DD fusion, at 5.6 µM, stronger effect = higher value.
Chain of Eukaryotic translation initiation factor 2-alpha kinase 3 (Homo sapiens) (Q9NZJ5 whole entry, looked up, the tested form may be a part): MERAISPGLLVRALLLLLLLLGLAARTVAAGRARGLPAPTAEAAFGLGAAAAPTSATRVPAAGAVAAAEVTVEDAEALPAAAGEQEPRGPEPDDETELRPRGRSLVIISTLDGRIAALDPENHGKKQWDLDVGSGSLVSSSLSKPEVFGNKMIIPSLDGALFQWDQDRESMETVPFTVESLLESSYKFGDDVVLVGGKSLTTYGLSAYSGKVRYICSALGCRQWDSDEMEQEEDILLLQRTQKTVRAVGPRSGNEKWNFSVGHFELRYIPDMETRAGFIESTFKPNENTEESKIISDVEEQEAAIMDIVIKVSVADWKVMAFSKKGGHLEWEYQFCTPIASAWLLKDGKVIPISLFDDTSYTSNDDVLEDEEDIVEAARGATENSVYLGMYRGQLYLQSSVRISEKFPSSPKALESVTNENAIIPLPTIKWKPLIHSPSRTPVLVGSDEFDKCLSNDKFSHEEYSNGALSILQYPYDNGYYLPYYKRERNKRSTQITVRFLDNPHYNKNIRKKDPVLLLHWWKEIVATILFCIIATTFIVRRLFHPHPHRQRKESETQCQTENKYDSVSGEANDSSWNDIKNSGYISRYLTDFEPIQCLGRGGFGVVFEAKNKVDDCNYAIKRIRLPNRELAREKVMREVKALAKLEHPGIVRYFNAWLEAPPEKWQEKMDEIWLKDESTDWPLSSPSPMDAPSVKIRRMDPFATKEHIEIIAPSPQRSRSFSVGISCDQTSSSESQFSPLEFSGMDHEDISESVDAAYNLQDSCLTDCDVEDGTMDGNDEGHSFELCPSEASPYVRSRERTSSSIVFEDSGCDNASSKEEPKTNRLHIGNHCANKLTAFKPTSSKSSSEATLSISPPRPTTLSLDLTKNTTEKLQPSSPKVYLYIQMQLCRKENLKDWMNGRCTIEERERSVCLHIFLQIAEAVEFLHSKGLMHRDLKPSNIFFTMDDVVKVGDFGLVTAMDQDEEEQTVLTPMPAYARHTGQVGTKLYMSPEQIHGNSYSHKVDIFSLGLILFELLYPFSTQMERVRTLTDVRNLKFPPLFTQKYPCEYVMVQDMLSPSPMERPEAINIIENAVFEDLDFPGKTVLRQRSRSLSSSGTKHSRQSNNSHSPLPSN
By inhibition is commonly meant the drop in the measured response relative to a control, in per cent. `C=C(C)CSc1nnc(-c2ccc(C)cc2)n1N`: the inhibition is 0.46% (inactive).

Turning to `O=S(=O)(NCC1OCCc2ccccc21)c1ccccc1` (configuration not stated), the inhibition was 0.47% (inactive).

Turning to `O=C(Nc1ccccc1)OCc1cn(-c2ccc(Cl)cc2)nn1`, the inhibition is 1.21% (inactive).

In the case of `O=C(O)CC1(CC(=O)Nc2cccc(C(F)(F)F)c2)CCCC1`, the inhibition is 1.02% (inactive).

For `O=C(c1ccco1)N1CCN(C(=O)C2CCCN(S(=O)(=O)c3cccc4nsnc34)C2)CC1` (configuration not stated), the inhibition was 0.2% (inactive).

Regarding `COc1cccc(Nc2nnc(SCC(=O)N3CC(=O)Nc4ccccc43)s2)c1`, the inhibition is 0.32% (inactive).

Regarding `CCOCCCNC(=O)Cc1cc(=O)[nH]c(=O)[nH]1`, the inhibition was 3.08% (active).

On to `Cc1ccc(OCc2n[nH]c(=S)n2-c2ccc(C)cc2)cc1`, for which the inhibition is 0.51% (inactive).

As for `CN1CCN(CCC(=O)N/N=C/C=C2\N(C)c3ccccc3C2(C)C)CC1`, the inhibition was 0.12% (inactive).

In the case of `O=C(Nc1ccc(Cl)cc1)OCc1cc(-c2ccccc2)on1`, the inhibition is 0.13% (inactive).

In the case of `Cc1ccc2c(c1)NCC(C(=O)NC1CCC(C)CC1)O2` (configuration not stated), the inhibition was 0.88% (inactive).

As to `O=C(NNC(=O)C1CCN(c2ncccn2)CC1)c1ccccc1`, the inhibition was 1.78% (inactive).

With `Cc1noc(C)c1C(=O)OCC(=O)N1CCN(S(=O)(=O)c2ccc3ccccc3c2)CC1`, the inhibition is 1.94% (inactive).

With `Cc1nn(-c2ccccc2)c(-n2cccc2)c1C(=O)O`, the inhibition is 0.88% (inactive).

Consider `CCc1cc(C(N)=O)c(NC(=O)c2ccc(OC)cc2)s1`, for which the inhibition was 0.45% (inactive).

For the molecule `CC(C)CCSc1ncnc2c1oc1nc3c(cc12)COC(C)(C)C3`, the inhibition was -0.1% (inactive).

Turning to `CN(c1ccc(OCC(=O)NC2=NCCS2)cc1)S(=O)(=O)c1ccc(F)cc1`, the inhibition was 1.79% (inactive).

Consider `CC(NS(=O)(=O)c1ccccc1)c1n[nH]c(=S)n1-c1ccccc1` (configuration not stated), for which the inhibition is 3.52% (active).

`Cc1ccc2cc(C)c(N3CCC(C)CC3)nc2c1`: the inhibition is 1.08% (inactive).

As to `Cc1c(C(=O)N(Cc2ccccc2)Cc2cccnc2)cnn1-c1ccc(F)cc1`, the inhibition was -0.72% (inactive).

Take `O=C(COc1ccc([N+](=O)[O-])cc1Cl)Nn1cnnc1`: the inhibition is 0.99% (inactive).

For the molecule `CCN(CC)CCNc1ccc(Cl)cc1[N+](=O)[O-]`, the inhibition was -0.09% (inactive).

As for `O=C(COC(=O)c1cnc(Cl)c(Cl)c1)NCc1ccco1`, the inhibition is -0.25% (inactive).

For `CN1CCN(c2ccc(NC(=O)c3ccc4c(c3)[nH]c(=O)n4Cc3ccc(F)cc3)cc2)CC1`, the inhibition was 0.51% (inactive).

Regarding `COc1cc(/C=C/C(=O)OCC(=O)NC(=O)NCc2ccccc2)ccc1OCC#N`, the inhibition was 0.97% (inactive).

As for `O=C(NC(=O)N1CCOCC1)c1ccccc1`, the inhibition is 0.27% (inactive).

Regarding `C=CCSC(CC)(CC)C(N)=O`, the inhibition is 2.98% (active).

As to `CCN(CC)CC1(O)CCN(C(=O)c2ccc(Cl)c(Cl)c2)CC1`, the inhibition was 1.07% (inactive).

Turning to `COc1ccc(CC(NC(C)=O)C(=O)NC2CCN(C(=O)c3ccc(OC)c(OC)c3)CC2)cc1OC` (configuration not stated), the inhibition is 0.49% (inactive).

Consider `Cc1cccc(C)c1NC(=S)N(Cc1cccnc1)Cc1ccccc1Cl`, for which the inhibition is -0.05% (inactive).

In the case of `CN(C)C(=O)c1cc(Br)ccc1Cl`, the inhibition is 2.54% (inactive).

As to `CC(CO)(CO)NC(=O)c1ccc(=O)[nH]n1`, the inhibition was 1.5% (inactive).

As for `CCN(CC)CCOC(=O)c1ccc(NC(=O)CNC(=O)c2ccccc2)cc1`, the inhibition is 2.02% (inactive).

For `Cc1ccc(C2Nc3ccccc3C(=O)N2CCN2CCNC2=O)cc1` (configuration not stated), the inhibition was 0.32% (inactive).

Take `Cn1nccc1NC(=O)Nc1ccc(OC(F)(F)F)cc1`: the inhibition was 4.03% (active).

Take `CSc1sc(C(=O)NC(=O)NCc2cccnc2)c(C)c1-c1ccon1`: the inhibition is -0.78% (inactive).

Regarding `O=C1CCC(=O)N1c1ccc(NCCc2ccccc2F)c([N+](=O)[O-])c1`, the inhibition is -0.58% (inactive).

For the molecule `N#Cc1c(NCCO)ccc([N+](=O)[O-])c1NCCO`, the inhibition was 3.54% (active).

In the case of `COc1cccc(-c2ccc(C#N)c(SCC(=O)NCCc3ccc(Cl)cc3)n2)c1`, the inhibition was 1.75% (inactive).

Consider `COC(OC)c1ccnc(SCc2ccccc2Cl)n1`, for which the inhibition was 1.69% (inactive).

Take `O=S(=O)(c1ccc(NC(=S)NN=C(C2CC2)C2CC2)cc1)N1CCOCC1`: the inhibition was 1.01% (inactive).

On to `CC(=O)N1CCN(S(=O)(=O)c2ccc(C)c([N+](=O)[O-])c2)C1C(C)C` (configuration not stated), for which the inhibition was 0.34% (inactive).

Consider `COc1ccc(Oc2c(Cl)cnn(-c3ccccc3)c2=O)cc1`, for which the inhibition was 0.39% (inactive).

For the molecule `Cc1cc(NC(=O)CCC(=O)N(CC(=O)NCC2CCCO2)c2ccccc2C)no1` (configuration not stated), the inhibition was 0.7% (inactive).

Regarding `COc1ccc(C2c3c(C)nn(-c4ccccc4)c3NC(=O)N2c2ccccc2)cc1` (configuration not stated), the inhibition is -0.38% (inactive).

For `Cn1nccc1NS(=O)(=O)c1ccc(F)cc1`, the inhibition was 0.14% (inactive).

With `COc1ccc2[nH]c(=O)c(CNc3ccc(C)c(C)c3)cc2c1`, the inhibition was 0.88% (inactive).

With `CN(C)c1ccc(NC(=O)CSc2n[nH]c(-c3ccco3)n2)cc1`, the inhibition is -0.7% (inactive).

On to `Cc1cc(=O)[nH]c(N/N=C/c2c(C)nn(-c3ccccc3Cl)c2Cl)n1`, for which the inhibition is 0.41% (inactive).

Turning to `CCn1cc(CN2CCCC(CNS(=O)(=O)Cc3ccccc3)C2)cn1` (configuration not stated), the inhibition is 1.56% (inactive).

For the molecule `CCOC(=O)Cn1c(SC)nc2sc3c(c2c1=O)CC(C)(C)OC3`, the inhibition was 0.18% (inactive).

With `COC(=O)[C@H](C)NC(=O)Nc1ccc(OC(F)(F)F)cc1`, the inhibition was -0.1% (inactive).

Turning to `CCN1CCN(C(=O)CCN2C(=O)c3ccccc3C2=O)CC1`, the inhibition is 1.42% (inactive).

As to `CCOC(=O)c1ccc(COC(=O)CCc2nc(-c3ccccc3)c(-c3ccccc3)o2)cc1`, the inhibition is -0.32% (inactive).

`Cc1cc(NC(=O)/C=C/C(=O)N(c2ccccc2C)C(C(=O)NC2CCCC2)c2ccc(F)cc2)no1` (configuration not stated): the inhibition is 2.4% (inactive).

Turning to `O=c1c2sccc2nc(SCc2cc(=O)n3ccccc3n2)n1-c1ccc(Br)cc1`, the inhibition was -1.2% (inactive).

Regarding `CCC1(C)Cc2c(sc3nc(SC)[nH]c(=O)c23)CO1` (configuration not stated), the inhibition is -0.25% (inactive).

Turning to `CC(=O)NCC(=O)N(Cc1ccco1)C1(C(=O)NC2CCCC2)CCCCC1`, the inhibition is 0.44% (inactive).

For `CCC(C)NCCOCCOc1ccc(Br)cc1C` (configuration not stated), the inhibition was -0.24% (inactive).

As to `COCCNC(=S)N1CCC(NC(=O)C23CC4CC(CC(C4)C2)C3)CC1`, the inhibition is -0.41% (inactive).

Consider `Cc1ccc(S(=O)(=O)Cc2cc(-c3ccc(Cl)cc3)no2)cc1`, for which the inhibition was 0.87% (inactive).

For the molecule `Cc1ccc(SCCC(=O)Nc2cc(C)on2)cc1`, the inhibition was 1.3% (inactive).

For `CCOC(=O)Cc1ncccc1C(=O)Nc1ccc(OC(F)(F)F)cc1`, the inhibition is 0.3% (inactive).

As to `Cc1ccc(NNC(=O)C2CCC2)cc1C`, the inhibition was 0.43% (inactive).

Turning to `Cc1nnc(SCC(=O)Nn2cnnc2)s1`, the inhibition was 0.16% (inactive).

As for `Cc1nn(CC2CC2)c(=O)n1N(C)c1ncc(C(F)(F)F)cc1Cl`, the inhibition is 1.31% (inactive).

For `O=C(Cn1cnc2ccccc21)N/N=C/c1ccco1`, the inhibition was -0.07% (inactive).

Take `COc1cc(/C=N/NC(=O)Nc2ccccc2)ccc1OCCOc1ccccc1C`: the inhibition was 0.13% (inactive).

For `Cc1nnc(SCC(=O)NC2CCCC2)s1`, the inhibition was 3.36% (active).

As to `O=C(Nc1ccccc1)O/N=C1/CCCc2occc21`, the inhibition is 0.48% (inactive).

`CCOc1ccc(S(=O)(=O)Nc2nccs2)cc1`: the inhibition was 1.47% (inactive).

On to `O=C(CN1CCc2ccccc21)NC(c1ccccc1)c1ccccc1`, for which the inhibition is -0.59% (inactive).

`CCOc1ccc(C(=O)NC(=S)Nc2ccc(N3CCOCC3)c(Cl)c2)cc1[N+](=O)[O-]`: the inhibition was 1.74% (inactive).

With `CCc1ccc(N(CC(=O)Nc2sc3c(c2C(=O)OC)CCCC3)S(C)(=O)=O)cc1`, the inhibition was 0.54% (inactive).

Regarding `Cc1ccc(C)c(NC(=S)NNC(=S)Nc2ccc(C(C)C)cc2)c1`, the inhibition is 0.16% (inactive).

Consider `CN(C)S(=O)(=O)N1CCN(c2ccc([N+](=O)[O-])cc2)CC1`, for which the inhibition is 0.53% (inactive).

As to `COc1ccc(-c2csc(NC(=O)COC(=O)c3ccc(Br)o3)n2)cc1`, the inhibition is 0.82% (inactive).

Consider `COc1ccccc1CN(C)C(=O)C1(c2ccc(Cl)cc2)CC1`, for which the inhibition is 0.49% (inactive).

Regarding `CCOC(=O)CSc1nc2sc3c(c2c(=O)[nH]1)CC(C)(C)OC3`, the inhibition is 2.96% (active).

For `COc1ccc(-n2c(C)nn(CC3CC3)c2=O)cc1`, the inhibition is 0.52% (inactive).

As for `CCOCCn1c(-c2ccccc2)nc2ccccc21`, the inhibition was -1.39% (inactive).

With `Cc1cnc(NC(=O)CSc2nnc(C)s2)s1`, the inhibition was 1.08% (inactive).

In the case of `O=[N+]([O-])c1ccc2c(c1)C(O)n1nc(-c3ccccc3)nc1S2` (configuration not stated), the inhibition is 1.41% (inactive).

As for `Cc1c(C=O)n(C)n(-c2ccccc2)c1=O`, the inhibition was 0.28% (inactive).

Consider `O=C(NNc1cc(Cl)cc(Cl)c1)c1c(F)cccc1Cl`, for which the inhibition is 0.97% (inactive).

Turning to `COc1c(N2CCN(C(=S)Nc3ccccc3F)C(C)C2)c(F)cc2c(=O)c(C(=O)O)cn(C3CC3)c12` (configuration not stated), the inhibition was 1.87% (inactive).

Turning to `COc1ccc(C(F)(F)F)cc1N/C=C\c1nnnn1-c1ccc(C)cc1`, the inhibition was 1.24% (inactive).

For the molecule `O=C(Nc1ccc2c(c1)C(=O)OC2)Nc1cccc2ccccc12`, the inhibition is 1.57% (inactive).

Turning to `CCCS(=O)(=O)N1CCC(CCOc2ccccc2)(C(=O)OCC)CC1`, the inhibition is -0.64% (inactive).

For the molecule `Cc1cc(NC(=O)COC(=O)COc2ccc(Cl)cc2C)c([N+](=O)[O-])cc1C`, the inhibition is 0.97% (inactive).

As to `Cc1ccc(N2C(=O)C(Cc3ccccc3)NC2=S)cc1` (configuration not stated), the inhibition was -0.27% (inactive).

Take `c1ccc(COc2nsnc2N2CCOCC2)cc1`: the inhibition is 1.4% (inactive).

With `CCSc1ccccc1C(=O)NCc1ccc(OC)cc1`, the inhibition was 0.41% (inactive).

On to `C=C(C)C1CC=C(C)/C(=N\NC(=O)CNc2ccccc2OC)C1` (configuration not stated), for which the inhibition was 0.13% (inactive).

On to `CC(C)N1CCC(=NNc2ccc([N+](=O)[O-])cc2S(=O)(=O)N2CCOCC2)CC1`, for which the inhibition was 1% (inactive).

Consider `CCOc1cnc(C(=O)NNC(=O)c2ccccc2Br)o1`, for which the inhibition is 1.53% (inactive).

On to `CN(Cc1ccccn1)Cc1nc(-c2ccc(Cl)cc2)no1`, for which the inhibition is 0.32% (inactive).

These data come from PubChem BioAssay AID1416 (The Scripps Research Institute Molecular Screening Center, 2008).
